Consider 40 molecules from PubChem BioAssay (Tox21).

Results filed as inconclusive are left out. Active and inactive are the calls of the source. The call rests on the fitted dose curve; in most records, active means well fitted cell-killing curve with a large enough effect in the repeat runs; inconclusive means weak or mixed curves, or effect the other way; inactive means flat fitted curve, though single readings scatter.
On the % scale 0 is the no-effect control and ±100 the full control effect.

A short description of the test: qHTS assay to identify small molecule antagonists of the androgen receptor (AR) signaling pathway using the MDA cell line in the presence of 0.5 nM R1881 - cell viability counter screen (AID 1259242). Further: nearly all actives have a fitted effect of over 45% in size. The note with it: MDA-kb2 viability, CellTiter-Fluor protease fluorescence, 16 h; series mostly up to 92.4 µM. From the text:
U.S. Tox21 Program National Center for Advancing Translational Sciences [NCATS] NIH Chemical Genomics Center [NCGC] U.S. Environmental Protection Agency [EPA] National Institutes of Environmental Health Sciences [NIEHS] National Toxicology Program [NTP] U.S. Food and Drug Administration [FDA] Tox21 Assay Overview: Androgen receptor (AR) is an important member of the nuclear receptor family. Its signaling plays a critical role in AR-dependent prostate cancer and other androgen related diseases. Considerable attention has been given in the past decades to develop methods to study and screen for the environmental chemicals that have the potential to interfere with metabolic homeostasis, reproduction, developmental and behavioral functions. Therefore AR binding assay for screening androgen antagonists can be used to identify potential endocrine disruptors. MDA-kb2 cells (from ATCC, deposited by Wilson et al.) were used to screen for AR inhibitors against Tox21 compound libraries. These cells are human breast carcinoma cells that were stably transfected with a luciferase reporter gene under control of the MMTV promoter that contains response elements for both androgen receptor (AR) and glucocorticoid receptor (GR). The current screening for identification of AR inhibitors against Tox21 libraries used lower concentration of (0.5 nM) R1881 as a stimulator. The cytotoxicity of the Tox21 compound libraries against MDA-kb2 cell line was tested by measuring live-cell protease activity using CellTiter-Fluor assay in the same wells.
Tox21 Assay Protocol Summary: MDA-kb2 cells (cells cultured without CO2) were dispensed at 3,000 cells/well in 4 uL of culture medium into white wall/solid-bottom 1536-well plates (Corning Life Sciences, Corning, NY) using a Multidrop Combi (ThermoFisher Scientific, Waltham, MA) dispenser. After the assay plates were incubated at a 37C and 0% CO2 for 5 hr, 23 nL of compounds dissolved in DMSO, positive controls or DMSO only was transferred to the assay plate by a Pintool station (Kalypsys, San Diego, CA). The transfer of compounds was followed by the addition of 1 uL of 0.5 nM (final concentration) agonist (R1881)/culture medium using a Flying Reagent Dispenser (FRD, Aurora Discovery, San Diego, CA). The plates were incubated at 37C and 0% CO2 for 16 hr. For cytotoxicity assay, 1 uL of CellTiter-Fluor reagent (Promega Corporation, Madison, WI) was added to each well using the FRD and after 30 min incubation at 37C and 0% CO2, The fluorescence intensity was measured using ViewLux plate reader (PerkinElmer, Shelton, CT).
(In qHTS, concentration-response curves come from the screen itself.)
Regarding `O=C(O)c1cc(Cl)cc([N+](=O)[O-])c1Cl`, the result was inactive. Consider `COc1ccc2c(c1)C(=O)N(CCc1ccc(S(=O)(=O)NC(=O)NC3CCCCC3)cc1)C(=O)C2(C)C`, for which the outcome was inactive.

With `O=C(OCC(O)CO)c1ccccc1Nc1ccnc2c(C(F)(F)F)cccc12` (stereo not given), the outcome was inactive. On the same count and under the same terms, the same measure for `CC(C)CC(=O)O`: “inactive”; for `CCCCCCCCCCCCCC`: “inactive”. For `Cc1nc2n(c(=O)c1CCN1CCC(c3noc4cc(F)ccc34)CC1)CCC[C@H]2O`, the viability change, negative = cytotoxic is 9.15% [at 19 µM] (inactive).

For `COc1ccc2nc(SCc3ncc(C)c(OC)c3C)[nH]c2c1`, the result was inactive. Same read-out and setting: in the case of `Nc1ccc(S(=O)(=O)Nc2ccc(Cl)nn2)cc1` it was “inactive”. Same read-out and setting: in the case of `C#CC(C)N(C)C(=O)Nc1ccc(Cl)cc1` (stereo not given) it was “inactive”; in that of `CCCCCCCCC(=O)Cl`, “inactive”. Same read-out and setting: in the case of `O=S(=O)(O)CCN1CCN(CCO)CC1` it was “inactive”; in that of `CC(CO)c1ccccc1` (stereo not given), “inactive”. `NS(=O)(=O)c1ccc(NC(=O)CCC(=O)O)cc1`: the outcome was inactive.

`COC(=O)CCCCCCCC(=O)OC`: the result was inactive. With `CCCCCCCC/C=C\CCCCCCCC(=O)OCCCC`, the viability change, negative = cytotoxic was -4.19% [at 19 µM] (inactive). Regarding `O=S(=O)(O)c1ccc2cc(O)c(S(=O)(=O)O)cc2c1`, the result was inactive. On to `Cc1ccccc1C(=O)Nc1ccc(C(=O)N2CCCC(N(C)C)c3ccccc32)cc1` (stereo not given), for which the result was inactive. With `C[C@H](CCC(=O)O)[C@H]1CC[C@H]2[C@@H]3C(=O)C[C@@H]4CC(=O)CC[C@]4(C)[C@H]3CC(=O)[C@]12C`, the result was inactive. `COc1cc(N)ccc1C`: the outcome was inactive. Still for that read-out and setting: in the case of `Cc1ccccc1N=O` it was “inactive”; in that of `C=C1CC/C=C(\C)CC[C@@H]2[C@@H]1CC2(C)C`, “inactive”. Still for that read-out and setting: in the case of `CCOC(=O)c1ncn2c1CN(C)C(=O)c1cc(F)ccc1-2` it was “inactive”. Consider `O=C(OCC1(COC(=O)c2cccnc2)CCCC(COC(=O)c2cccnc2)(COC(=O)c2cccnc2)C1O)c1cccnc1`, for which the result was inactive. The same measure, in the same setting: in the case of `CCCCCCOC(=O)CC` it was “inactive”; in that of `C[C@H](N)[C@H](O)c1cccc(O)c1`, “inactive”. For `C=C(C)C(=O)OCC(C)(C)COC(=O)C(=C)C`, the result was inactive. Same read-out and setting: in the case of `CC(=C(CCOC(=O)C(C)C)SSC(CCOC(=O)C(C)C)=C(C)N(C=O)Cc1cnc(C)nc1N)N(C=O)Cc1cnc(C)nc1N` it was “inactive”; in that of `CC(C)(C)c1nnc(NS(=O)(=O)c2ccc(N)cc2)s1`, “inactive”; in that of `COc1cc2c(cc1OC)[C@@H]1CC(=O)[C@@H](CC(C)C)CN1CC2`, “inactive”. Same read-out and setting: the same measure for `ClCCCl`: “inactive”; for `O=C(c1ccc(O)cc1)c1ccc(O)c(O)c1O`: “inactive”; for `BrCc1cccc(Oc2ccccc2)c1`: “inactive”. Still for that read-out and setting: in the case of `Cc1ccc(S(=O)(=O)O)c(C)c1` it was “inactive”.

For `O=S(O)(O)=S`, the viability change, negative = cytotoxic is -0.767% [at 8.39 µM] (inactive). Turning to `COCCOCCOCCOCCOCCO`, the result was inactive. In the case of `C[Si](C)=O`, the viability change, negative = cytotoxic is 2.02% [at 8.39 µM] (inactive). Take `COc1cc(NS(=O)(=O)c2ccc(N)cc2)nc(OC)n1`: the result was inactive. On the same count and under the same terms, the same measure for `CC(C)C(=O)OCCc1ccccc1`: “inactive”; for `CCOC(=O)[C@H](CCc1ccccc1)N[C@@H](C)C(=O)N1C(=O)N(C)C[C@H]1C(=O)O`: “inactive”. `NCCS`: the outcome was inactive.
